This is a sample that favours compounds with a hit; in the whole collection about 12% have one here.
Shiga inhibitor: inhibitors of Shiga toxin in Vero cells | Vero cells, Shiga toxin protein synthesis inhibition reporter | inhibition, % at 38.7 µM | 290,000 tested, 9.2% active | AID 2315; in the data active = inhibition mostly above about 28%, no sharp cut-off; inactive = mostly below about 43%; also: 0% is about no effect
NS1 function inh: influenza NS1 inhibition; Potency, µM (doses to about 46.1 µM), inactives show at the top dose activity, positive = more growth; 270,000 tested, 0.4% active; also: potency is read from the fitted curve at half-maximal effect; actives are rising curves; nearly all actives have a fitted effect of over 50% in size
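OD600 was taken as the measure of yeast growth restored by compound in an NS1-expressing S. cerevisiae strain. Cells had been washed out of glucose medium and diluted 1:100 into galactose -URA medium, pH 6.0.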
SARS PLP yeast: SARS-CoV PLP inhibition in yeast; S. cerevisiae expressing SARS-CoV PLpro, growth rescue; Potency, µM (highest dose often 32.9 µM), for inactives: at the top dose activity, positive = growth rescue, usual class: activators; 330,000 tested, 0.19% active; also: potency is read from the fitted curve at half-maximal effect; 0% is about no effect; nearly all actives have a fitted effect of over 55% in size
Cycloheximide cs: counter-screen for Shiga toxin inhibitors: cycloheximide protein synthesis inhibition | cell reporter, cycloheximide protein synthesis inhibition counterscreen | 300,000 tested, 12% active | max response, %; in the data active = max response mostly above about 13%, no sharp cut-off; inactive = mostly below about 14%; also: read at 38.3 µM for the half of the compounds with a filed dose; 0% is about no effect
Active calls of the source: *; ? = inconclusive; nt = not tested or not shown. Unless noted, calls follow the shape of the full dose curve.

SMILES	Shiga inhibitor	NS1 function inh	SARS PLP yeast	Cycloheximide cs
Cc1ccc(NC(=O)CSc2ncccn2)c([N+](=O)[O-])c1	82.0*	nt	3.1%	27.8*
O=C(c1ccccc1)N1N=C(c2ccccc2)CC1c1ccccc1[N+](=O)[O-] (centres undefined)	-9.1	18.7%	1.2%	-2.1
O=C(Nc1nnc(-c2ccco2)s1)C1CC1	31.0*	-8.3%	10.5%	22.8*
COC(=O)c1ccccc1NC(=O)c1cccc(COc2ccccc2Cl)c1	88.5*	-5.1%	0.3%	85.8*
c1cncc(CNc2ncn[nH]2)c1	1.5	-7.7%	0.1%	-0.9
O=C(COc1ccc(/C=C\[N+](=O)[O-])cc1)N1CCOCC1	-5.5	nt	-1.0%	-0.6
CCc1cc(C(=O)NC2CCCc3c2cnn3-c2cccc(C)c2C)n(C)n1 (centres undefined)	20.5	-2.2%	-3.6%	1.7
COc1ccccc1/C=C/C(=O)Nc1cccnc1	156.4*	-27.9%	-3.5%	37.3*
CC(=O)c1c(C)[nH]c(C(=O)Nc2nc(-c3ccc(Cl)cc3)cs2)c1C	5.0	2.3%	-27.6%	-0.2
CCCc1cc(C(=O)N2CCCC(Cc3cccc(Cl)c3)(C(=O)OCC)C2)n(C)n1 (centres undefined)	65.0*	-13.8%	-6.9%	17.9
CCOC(=O)c1cn2nc(Oc3ccc(NC(C)=O)cc3)ccc2n1	58.7*	0.6%	0.0%	25.3*
COc1cccc(CNC(=O)c2nnn(CC(=O)Nc3ccc(Br)cc3)c2N)c1	-3.0	-0.7%	1.8%	8.3
O=C(Cc1ccccc1)Nc1ccc(Br)c(Cl)c1	25.4*	2.3%	-1.5%	20.6*
O=C(Oc1c(CN2CCOCC2)cc(Cl)c2cccnc12)c1ccc(F)cc1	38.4	-2.5%	-7.1%	30.1*
O=C(Nc1ccc(F)c(Cl)c1)c1ccccc1	nt	nt	-4.2%	nt
CCc1ccc(CN(C)C(=O)CCc2nnc(CCc3ccccc3OC)o2)nc1	17.6	-2.3%	-0.3%	-4.4
O=C(COc1ccc(Cl)cc1Cl)N/N=C/c1cccnc1	-7.4	-3.4%	0.3%	-4.1
CCOC(=O)C1(Cc2cccc(Cl)c2)CCCN(C(=O)c2cc(C)n(C)n2)C1 (centres undefined)	-18.3	-0.7%	-5.9%	-1.2
COc1cccc(CNC(=O)c2cc(COc3c(F)cccc3F)on2)c1	32.8*	-8.3%	-1.6%	28.5*
O=C(CN1CC(c2ccccc2)CC1=O)OCc1ccccc1F (centres undefined)	97.4*	10.4%	12.3%	44.3*
COc1ccc(C2CC(c3cccs3)n3nc(N)nc3N2)cc1 (centres undefined)	23.0*	-9.6%	15.1%	7.4*
CCN(CC)S(=O)(=O)c1ccc(C)c(NC(=O)/C=C/c2cccs2)c1	-6.1	-40.2%	15.8%	-2.4
COc1cc(/C=C2\N=C(C)OC2=O)cc(Cl)c1OC(C)=O	-6.5	0.1%	1.8%	-1.5
CC(C)c1ccc(O)c(NC(=S)NC(=O)c2ccc3c(c2)OCO3)c1	98.5*	-26.7%	25.8%	53.5*
CC(=O)c1ccc(NC(=O)C(C)OC(=O)C2CCN(c3ccc(C(F)(F)F)cn3)CC2)cc1 (centres undefined)	nt	nt	-4.8%	nt
SMILES	Shiga inhibitor	NS1 function inh	SARS PLP yeast	Cycloheximide cs
CCc1ccc(/C=C/C(=O)c2cc(Br)ccc(=O)c2O)cc1	32.3	-157.0%	24.1%	10.8
NS(=O)(=O)c1ccc(NC(=S)NC(=O)c2ccc3c(c2)OCO3)cc1	-6.8	9.5%	3.0%	-2.7
Cc1ccc(-c2ccc(/C=C/C(=O)c3ccccc3)o2)cc1	27.8	-1.3%	9.3%	25.7*
N#Cc1cc([N+](=O)[O-])ccc1NC(=O)COC(=O)CCC1CCCCC1	7.3	-38.3%	-0.6%	-2.2
CN(CC(=O)NCCc1ccc(Cl)cc1)S(=O)(=O)c1cccs1	34.2*	-18.1%	-1.6%	21.5*
O=C1C(=O)c2ccccc2-c2ccccc21	-40.6	-39.3%	-54.4%	-11.6
O=C(c1ccc2c3n(nc2c1)-c1ccc(Cl)cc1CO3)N1CCOCC1	56.5*	-5.8%	-6.6%	20.8*
CC(C)C(NS(=O)(=O)c1ccccc1)C(=O)N1CCCCCC1 (centres undefined)	-3.5	-8.4%	?	-3.9
Cc1ccc(Cn2ccc(NC(=O)c3noc4c3CCCC4)n2)cc1	20.0	-7.6%	-2.3%	11.0
CC(C)(O)C(=O)N=Nc1c(O)[nH]c2ccccc12	61.3*	8.0%	-1.4%	33.5*
CCn1cc(Br)c(C(=O)Nc2ccc(Cl)cc2Cl)n1	54.8	-77.6%	-5.0%	25.5*
CN(CC(=O)N1CCN(Cc2ccccc2)CC1)S(=O)(=O)c1cccc2nsnc12	6.8	nt	-5.3%	-5.8
CCOc1ccc(NC(=O)CC2CC(C)(C)OC2=O)cc1 (centres undefined)	-4.8	5.3%	3.3%	7.0
O=C(Nc1cccc(NC(=O)c2cccs2)c1)c1ccco1	3.1	14.5%	-2.0%	1.7
COc1ccc(-c2noc(-c3cccnc3)n2)cc1OC	51.8*	-32.0%	-1.7%	16.9*

Source: PubChem BioAssay
